Test [1] can be described thus: qHTS assay to identify aromatase inhibitors - cell viability counter screen (AID 743084).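 Further: cells stimulated with testosterone during compound exposure; nearly all actives have a fitted effect of over 55% in size.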 Conditions: MCF-7 aro ERE viability, CellTiter-Fluor, 24 h; series mostly up to 70.3 µM.
The nature of test [2]: qHTS assay to identify small molecule that activate the aryl hydrocarbon receptor (AhR) signaling pathway - cell viability counter screen (AID 743086).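 Further: HepG2 liver cells carrying the AhR DRE luciferase reporter; nearly all actives have a fitted effect of over 45% in size.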 Conditions: HepG2-AhR-luc viability, CellTiter-Fluor, 24 h; series mostly up to 70.3 µM. The method in brief: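 HepG2-AhR-luc (HG2L7.5c1) cells, 4000/well, treated 24 h at 37 C with compound; viability measured as CellTiter-Fluor fluorescence after 30 min in the same wells as the luciferase read.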

A short description of test [3]: qHTS assay to identify small molecule antagonists of the peroxisome proliferator-activated receptor gamma (PPARg) signaling pathway - cell viability counter screen (AID 743194). Further: nearly all actives have a fitted effect of over 55% in size. Conditions: PPARg-bla HEK293H viability, CellTiter-Glo luminescence, 17 h, co-treated with 50 nM rosiglitazone; series mostly up to 62.6 µM. The method in brief:
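Cytotoxicity counter screen in PPARg-bla HEK293H cells, same wells as reporter assay. Compounds plus 50 nM rosiglitazone (final) for 17 h at 37 C, then viability read by CellTiter-Glo luminescence.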
In general terms: In qHTS, concentration-response curves come from the screen itself.

The nature of test [4]: qHTS assay for small molecule agonists of the antioxidant response element (ARE) signaling pathway - cell viability counter screen (AID 743203; calls by dose curve; further: nearly all actives have a fitted effect of over 55% in size). The settings on record: ARE-bla HepG2 viability, CellTiter-Glo luminescence, 16 h; series mostly up to 73.3 µM. The method in brief: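 Measured in the same wells as the beta-lactamase ARE reporter, this read-out is CellTiter-Glo luminescence from HepG2 ARE-bla cells given compounds for 16 hrs.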

Test [5] can be described thus: qHTS assay for small molecule activators of the heat shock response signaling pathway (AID 743210; active means well fitted activation curve with a large enough effect in the signal ratio in the repeat runs, with a control signal flat, not every such curve was filed as active; the % refers to the signal ratio;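 further: HeLa cells with beta-lactamase reporter driven by heat shock elements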). Conditions: HeLa HSE-bla reporter, beta-lactamase ratio, 5 h; series mostly up to 62.6 µM. The method in brief: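 Following overnight attachment, HSE-bla HeLa cells received test compounds for 5 h at 37 C; beta-lactamase activity was then detected via FRET substrate fluorescence.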

Test [6] can be described thus: qHTS assay to identify small molecule agonists of the peroxisome proliferator-activated receptor delta (PPARd) signaling pathway - cell viability counter screen (AID 743211). Further: nearly all actives have a fitted effect of over 55% in size. Conditions: PPARd-bla HEK293H viability, CellTiter-Glo luminescence, 17 h; series mostly up to 62.6 µM. The method in brief: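 Multiplexed format: after the 2 h room-temperature LiveBLAzer B/G FRET step, CellTiter-Glo was added to the same wells. Luminescence after 30 min gave cell viability; compound exposure was 17 h at 37C.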

Test [7] in a line: qHTS assay to identify small molecule antagonists of the peroxisome proliferator-activated receptor delta (PPARd) signaling pathway - cell viability counter screen (AID 743213). Further: nearly all actives have a fitted effect of over 50% in size. The settings on record: PPARd-bla HEK293H viability, CellTiter-Glo luminescence, 17 h; series mostly up to 62 µM. Summed up:
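PPARd-bla HEK293H cells were treated with compounds plus agonist L165041 (300 nM final) for 17 h at 37 C. Viability was then read in the same wells by CellTiter-Glo luminescence after 30 min at room temperature.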

For test [8], the target named is Peroxisome proliferator-activated receptor delta (Homo sapiens) (UniProt Q03181). In words: qHTS assay to identify small molecule antagonists of the peroxisome proliferator-activated receptor delta (PPARd) signaling pathway (AID 743215; active means well fitted inhibition curve with a large enough effect in the signal ratio in the repeat runs, not every such curve was filed as active; the % refers to the signal ratio;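 further: cells stimulated with agonist L165041 at 300 nM final during compound exposure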). Conditions: HEK293H PPARd-UAS-bla, beta-lactamase FRET ratio, antagonist, 17 h; series mostly up to 62 µM. The method in brief: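 Fluorescence from cleaved LiveBLAzer B/G FRET substrate (2 h, room temperature) reports PPARd-driven beta-lactamase in HEK293H UAS-bla cells. Cells had been treated 17 h at 37 C with compound plus 300 nM final L165041.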
Peroxisome proliferator-activated receptor delta (Homo sapiens), sequence (Q03181 whole entry, looked up): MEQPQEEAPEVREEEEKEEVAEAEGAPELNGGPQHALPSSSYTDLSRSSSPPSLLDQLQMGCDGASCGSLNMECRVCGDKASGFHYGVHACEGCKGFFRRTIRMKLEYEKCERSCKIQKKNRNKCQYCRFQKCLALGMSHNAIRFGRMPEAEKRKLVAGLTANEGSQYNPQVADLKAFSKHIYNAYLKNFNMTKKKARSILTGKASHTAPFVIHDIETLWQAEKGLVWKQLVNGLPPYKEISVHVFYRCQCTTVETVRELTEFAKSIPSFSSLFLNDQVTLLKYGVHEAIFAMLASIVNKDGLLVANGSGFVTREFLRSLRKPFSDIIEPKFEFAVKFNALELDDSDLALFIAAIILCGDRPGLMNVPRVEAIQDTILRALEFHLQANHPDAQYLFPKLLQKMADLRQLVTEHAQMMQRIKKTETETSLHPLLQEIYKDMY

Test [9] has as its target Vitamin D3 receptor (Homo sapiens) (UniProt P11473). The test is described as follows: qHTS assay to identify small molecule agonists of the vitamin D receptor (VDR) signaling pathway (AID 743222; calls by dose curve). The settings on record: HEK293T VDR-UAS-bla, beta-lactamase FRET ratio, 16 h; series mostly up to 63.5 µM. The method in brief:
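Following 4 h attachment at 37C, VDR-bla cells (2,000 per well) received DMSO-dissolved compounds or controls. After 16 h incubation, LiveBLAzer B/G FRET substrate was added and fluorescence read 2 h later at room temperature.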

The target is the same in test [10]. The test is described as follows: qHTS assay to identify small molecule antagonists of the vitamin D receptor (VDR) signaling pathway (AID 743223; active means well fitted inhibition curve with a large enough effect in the signal ratio in the repeat runs, not every such curve was filed as active; the % refers to the signal ratio). Conditions: VDR-UAS-bla HEK293T, beta-lactamase FRET ratio, 16 h; series mostly up to 61 µM. Summed up: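 After VDR-bla cells are plated and left 4 h at 37C, DMSO-dissolved compounds and 3 nM (final) calcitriol agonist are added. Incubation continues 16 h at 37C; FRET beta-lactamase substrate then develops 2 h at room temperature.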

For test [11], the target named is Aryl hydrocarbon receptor (Homo sapiens) (UniProt P35869). In words: qHTS assay to identify small molecule that activate the aryl hydrocarbon receptor (AhR) signaling pathway (AID 743085). Further: nearly all actives have a fitted effect of over 15% in size. Further: potency means the concentration at half of the fitted maximal effect.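 On activation: HG2L7.5c1 human HepG2 liver cells with stably integrated DRE-driven firefly reporter.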 Conditions: HepG2 AhR-luc (HG2L7.5c1), luciferase, 24 h; series mostly up to 70.3 µM. Summed up:
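Reporter assay in engineered HepG2 line HG2L7.5c1, whose plasmid carries twenty dioxin responsive elements upstream of firefly luciferase. Treatment lasted 24 h at 37C; ONE-Glo luminescence gauged induction.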

The target in test [12] is Peroxisome proliferator-activated receptor gamma (Homo sapiens) (UniProt P37231). The test is described as follows: qHTS assay to identify small molecule agonists of the peroxisome proliferator-activated receptor gamma (PPARg) signaling pathway (AID 743094; active means well fitted activation curve with a large enough effect in the signal ratio in the repeat runs, not every such curve was filed as active; the % refers to the signal ratio). The settings on record: HEK293H PPARg-UAS-bla, beta-lactamase FRET ratio, 17 h; series mostly up to 57 µM. The method in brief:
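Cell-based bla reporter, HEK293H background, PPARg-driven UAS. Pre-incubation 5 h, 37C, 5% CO2. Compound 17 h, 37C. Substrate 1 h RT; fluorescence.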

For test [13] the target is unchanged. In words: qHTS assay to identify small molecule antagonists of the peroxisome proliferator-activated receptor gamma (PPARg) signaling pathway (AID 743191; calls by dose curve; further: nearly all actives have a fitted effect of over 30% in size). Conditions: HEK293H PPARg-UAS-bla, beta-lactamase ratio, antagonist, 17 h; series mostly up to 62.6 µM. The method in brief: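 GeneBLAzer PPARg UAS-bla HEK293H cells, 5 h post-plating, exposed to compounds 17 h at 37C. LiveBLAzer B/G FRET substrate added for 1 h at room temperature; beta-lactamase reporter read by fluorescence intensity.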

Test [14] can be described thus: qHTS assay for small molecule agonists of the antioxidant response element (ARE) signaling pathway (AID 743202; active means well fitted activation curve with a large enough effect in the signal ratio in the repeat runs, not every such curve was filed as active; the % refers to the signal ratio; further: potency means the concentration at half of the fitted maximal effect). Conditions: HepG2 ARE-bla reporter, beta-lactamase FRET, 16 h; series mostly up to 73.3 µM. The method in brief: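 HepG2 ARE-bla cells; 16 h treatment at 37 C; FRET-based beta-lactamase fluorescence read after 2 h substrate incubation at room temperature.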

A short description of test [15]: qHTS assay for small molecule activators of the heat shock response signaling pathway - cell viability counter screen (AID 743209). Further: nearly all actives have a fitted effect of over 50% in size. The settings on record: HSE-bla HeLa viability, CellTiter-Glo luminescence, 5 h; series mostly up to 62.6 µM. Summed up:
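Same-well multiplex: after 2.5 h room-temperature incubation with LiveBLAzer B/G substrate and fluorescence reading, CellTiter-Glo reagent was added to HSE-bla HeLa cells that had received compound for 5 h at 37 C; luminescence read after 30 min.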

Test [16] concerns the target Peroxisome proliferator-activated receptor delta (Homo sapiens) (UniProt Q03181). In words: qHTS assay to identify small molecule agonists of the peroxisome proliferator-activated receptor delta (PPARd) signaling pathway (AID 743212; calls by dose curve). The settings on record: HEK293H PPARd-UAS-bla, beta-lactamase FRET ratio, 17 h; series mostly up to 62.6 µM. The method in brief: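 Tox21 library screened in GeneBLAzer PPARd UAS-bla HEK293H cells. After compound treatment at 37 C, a FRET-based beta-lactamase substrate was applied for 2 h and fluorescence recorded.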

A short description of test [17]: qHTS assay to identify small molecule agonists of the farnesoid-X-receptor (FXR) signaling pathway - cell viability counter screen (AID 743218). Further: nearly all actives have a fitted effect of over 45% in size. The settings on record: FXR-bla HEK293T viability, CellTiter-Glo luminescence, 16 h; series mostly up to 62.6 µM. Summed up: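 Readout: CellTiter-Glo luminescence, 30 min RT, multiplexed after the FXR-bla FRET reading. HEK 293T FXR-UAS-bla cells received compound 5 h post-plating and were incubated 16 h at 37 C.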

Test [18] can be described thus: qHTS assay to identify small molecule antagonists of the farnesoid-X-receptor (FXR) signaling pathway - cell viability counter screen (AID 743221; active means well fitted cell-killing curve with a large enough effect in the repeat runs, not every such curve was filed as active; further: nearly all actives have a fitted effect of over 50% in size). Conditions: FXR-bla HEK293T viability, CellTiter-Glo luminescence, 16 h; series mostly up to 62.6 µM. Summed up: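 CellTiter-Glo, 30 min RT, luminescence; same wells as the LiveBLAzer FRET read. Cells: FXR-UAS-bla HEK 293T. Treatment: compound with chenodeoxycholic acid 50 uM final, 16 h at 37 C.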

Test [19] concerns the target Bile acid receptor (Homo sapiens) (UniProt Q96RI1). In words: qHTS assay to identify small molecule antagonists of the farnesoid-X-receptor (FXR) signaling pathway (AID 743217; active means well fitted inhibition curve with a large enough effect in the signal ratio in the repeat runs, not every such curve was filed as active; the % refers to the signal ratio). The settings on record: HEK293T FXR-UAS-bla, beta-lactamase ratio, CDCA-stimulated, 16 h; series mostly up to 62.6 µM. Summed up: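 FRET fluorescence after 2 h room-temperature LiveBLAzer loading gives the readout. Prior step: FXR-bla HEK 293T cells, seeded and incubated 5 h, received test compounds plus 50 uM final CDCA for 16 h at 37 °C.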

Test [20] has the same target. In words: qHTS assay to identify small molecule agonists of the farnesoid-X-receptor (FXR) signaling pathway (AID 743220; active means well fitted activation curve with a large enough effect in the signal ratio in the repeat runs, not every such curve was filed as active; the % refers to the signal ratio). The settings on record: HEK293T FXR-UAS-bla, beta-lactamase FRET ratio, 16 h; series mostly up to 62.6 µM. The method in brief: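 FXR-UAS-bla HEK 293T cells carrying a UAS-driven beta-lactamase reporter were plated for 5 h at 37C/5% CO2, then exposed to DMSO-dissolved Tox21 10K compounds for 16 h at 37C. A LiveBLAzer B/G FRET substrate was loaded for 2 h at room temperature before fluorescence reading.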

This note sets out measurements from PubChem BioAssay (Tox21).

Results filed as inconclusive are left out. A number with no mark means an inactive call. Activity calls are given as the source filed them. Unless noted, the call rests on the fitted dose curve; in most records, active means well fitted curve in the direction sought with a large enough effect in the repeat runs; inconclusive means weak or mixed curves; inactive means no such curve, though single readings can be large; an effect the other way counts as inactive or inconclusive.
On the % scale 0 is the no-effect control and ±100 the full control effect.

Aryl hydrocarbon receptor (Homo sapiens), sequence (P35869 whole entry, looked up): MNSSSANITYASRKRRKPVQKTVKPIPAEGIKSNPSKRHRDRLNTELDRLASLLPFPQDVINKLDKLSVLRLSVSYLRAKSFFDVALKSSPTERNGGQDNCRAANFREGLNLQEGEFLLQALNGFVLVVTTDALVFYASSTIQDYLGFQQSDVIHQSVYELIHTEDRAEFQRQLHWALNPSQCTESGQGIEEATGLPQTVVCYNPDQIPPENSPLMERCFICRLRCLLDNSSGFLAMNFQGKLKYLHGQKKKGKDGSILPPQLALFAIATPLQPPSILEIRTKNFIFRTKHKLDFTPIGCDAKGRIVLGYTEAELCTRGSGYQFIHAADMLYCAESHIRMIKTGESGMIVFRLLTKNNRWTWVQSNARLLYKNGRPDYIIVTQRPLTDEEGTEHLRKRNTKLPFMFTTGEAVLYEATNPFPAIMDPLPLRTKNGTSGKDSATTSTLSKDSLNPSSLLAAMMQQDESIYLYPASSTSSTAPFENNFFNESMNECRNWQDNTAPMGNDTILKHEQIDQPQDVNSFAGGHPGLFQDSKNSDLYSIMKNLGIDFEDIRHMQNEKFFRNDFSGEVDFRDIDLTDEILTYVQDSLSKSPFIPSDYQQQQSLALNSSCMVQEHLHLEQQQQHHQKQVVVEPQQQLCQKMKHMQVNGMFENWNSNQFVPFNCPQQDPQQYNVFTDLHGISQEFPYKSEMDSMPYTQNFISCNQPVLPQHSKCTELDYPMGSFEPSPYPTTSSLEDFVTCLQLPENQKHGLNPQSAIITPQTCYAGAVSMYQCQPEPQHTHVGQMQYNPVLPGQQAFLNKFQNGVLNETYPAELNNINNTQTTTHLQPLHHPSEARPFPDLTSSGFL
Peroxisome proliferator-activated receptor gamma (Homo sapiens), sequence (P37231 whole entry, looked up): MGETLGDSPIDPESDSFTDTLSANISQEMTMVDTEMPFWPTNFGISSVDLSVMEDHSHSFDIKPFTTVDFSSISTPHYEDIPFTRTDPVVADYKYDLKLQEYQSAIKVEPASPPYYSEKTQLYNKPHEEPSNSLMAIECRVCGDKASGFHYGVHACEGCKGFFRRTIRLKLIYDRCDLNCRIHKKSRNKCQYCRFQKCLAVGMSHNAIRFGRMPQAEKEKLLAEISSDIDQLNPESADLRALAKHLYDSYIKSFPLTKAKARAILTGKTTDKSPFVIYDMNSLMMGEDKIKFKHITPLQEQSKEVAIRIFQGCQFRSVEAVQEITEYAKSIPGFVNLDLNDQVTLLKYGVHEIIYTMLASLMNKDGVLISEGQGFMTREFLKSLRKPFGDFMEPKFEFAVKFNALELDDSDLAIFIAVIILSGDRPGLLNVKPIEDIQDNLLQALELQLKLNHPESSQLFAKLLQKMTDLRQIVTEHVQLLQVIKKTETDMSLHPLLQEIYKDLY
Vitamin D3 receptor (Homo sapiens), sequence (P11473 whole entry, looked up): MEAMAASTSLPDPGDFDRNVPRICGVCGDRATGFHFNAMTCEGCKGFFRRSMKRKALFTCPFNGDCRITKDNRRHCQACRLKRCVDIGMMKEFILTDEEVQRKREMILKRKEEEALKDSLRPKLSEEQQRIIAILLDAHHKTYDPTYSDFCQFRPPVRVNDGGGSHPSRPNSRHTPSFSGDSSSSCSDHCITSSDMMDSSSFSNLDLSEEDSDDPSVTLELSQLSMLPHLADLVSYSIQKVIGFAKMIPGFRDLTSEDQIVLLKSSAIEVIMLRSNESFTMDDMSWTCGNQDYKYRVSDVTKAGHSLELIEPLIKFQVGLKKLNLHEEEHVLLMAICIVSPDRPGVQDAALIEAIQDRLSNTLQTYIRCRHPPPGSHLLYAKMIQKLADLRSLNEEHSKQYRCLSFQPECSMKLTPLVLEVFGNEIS
Bile acid receptor (Homo sapiens), sequence (Q96RI1 whole entry, looked up): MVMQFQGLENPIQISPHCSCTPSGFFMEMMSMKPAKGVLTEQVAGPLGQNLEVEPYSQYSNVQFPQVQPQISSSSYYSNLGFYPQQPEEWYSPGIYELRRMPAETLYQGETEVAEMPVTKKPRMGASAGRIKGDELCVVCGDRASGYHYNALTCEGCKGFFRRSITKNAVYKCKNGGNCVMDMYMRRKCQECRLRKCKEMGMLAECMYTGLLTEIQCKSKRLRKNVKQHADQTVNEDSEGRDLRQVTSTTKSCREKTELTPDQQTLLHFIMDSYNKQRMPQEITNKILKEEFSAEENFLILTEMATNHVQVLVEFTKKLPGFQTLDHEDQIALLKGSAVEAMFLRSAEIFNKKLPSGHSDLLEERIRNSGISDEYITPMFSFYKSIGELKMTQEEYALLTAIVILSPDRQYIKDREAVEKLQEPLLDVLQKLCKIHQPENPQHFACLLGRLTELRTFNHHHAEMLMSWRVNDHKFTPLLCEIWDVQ

`CC1(CO)CN(c2ccccc2)NC1=O` (centres undefined): the Potency result in test [1] and in test [2] was “inactive” throughout. Further, the result in test [3], in test [4], in [5], in test [6], in [7] and in [8] was inactive. The outcome in test [9] and in test [10] was inactive.
As to `CC(C)CCCCOC(=O)c1ccccc1C(=O)OCCCCC(C)C`, the Potency entry in test [11], in test [2], in test [13], in test [14] and in [17] was “inactive” throughout. The result in test [12], in [3], in test [4], in test [15], in test [5] and in [6] was inactive. For the same compound, the result in test [16], in test [7], in test [8] and in [18] was inactive.
For the compound `COC(=O)C1CC(=O)C(C(=O)OC)CC1=O` (centres undefined), the activation in test [11] is 0.473% [at 8.47 µM]; in [12], -2.09% [at 7.08 µM]; in test [14] it was -4.53% [at 8.36 µM]; in test [16], 3.55% [at 5.95 µM]. Besides, the viability change, negative = cytotoxic was 14.4% [at 8.47 µM] in test [2], -0.839% [at 8.36 µM] in [4], -19.8% [at 6.26 µM] in [7] and 25% [at 5.95 µM] in [17]. The ratio activity, negative = inhibition in test [13] was 0.96% [at 5.95 µM]; in test [8], -19.7% [at 6.26 µM]. For the same compound, the activity change, negative = cytotoxicity in test [3] is 17.9% [at 5.95 µM]; in test [15] it was 12.2% [at 5.95 µM]; in [6] it was -4.27% [at 5.95 µM]; in [18], -3.4% [at 5.95 µM]. Besides, the activity change, negative = inhibition in test [10] was 0.852% [at 6.95 µM].
`CCCOC(=O)C(C)O` (centres undefined): the Potency result in test [11], in [2], in test [13], in test [14], in test [19] and in test [17] was “inactive” throughout. The Potency entry in test [20] is “inactive”. Further, the outcome in test [12], in test [3], in [4], in test [15], in test [16] and in test [18] was inactive. Further, in test [10], the result was inactive.
Regarding `CCOCCOC(=O)/C=C/c1ccc(OC)cc1`, the Potency entry in test [13], in [19], in test [17] and in test [20] was “inactive” throughout. Also, the outcome in test [3], in test [4], in [15], in [6], in test [18] and in test [9] was inactive. For the same compound, the outcome in [10] was inactive.
Consider `C=CC(OCC)OCC`, for which the Potency in test [11] is 60.4 µM (active); in [14], 34 µM (active). Moreover, the Potency entry in [2] and in test [17] was “inactive” in each case. Also, the outcome in [12], in [3], in [4], in [15], in [6] and in [16] was inactive. In addition, the compound was classed as inactive in test [7], in [8], in [18], in test [9] and in [10].
`Cc1ccc2ccc(Cl)cc2n1`: the Potency result in [13], in test [14] and in test [17] was “inactive” each time. For the same compound, the result in [3], in test [4], in test [15], in test [5], in [6] and in [16] was inactive. Moreover, the compound was classed as inactive in [7], in [8], in test [18], in [9] and in test [10].
`CCn1ccc(NS(=O)(=O)c2ccc(N)cc2)nc1=O`: the result in test [3], in [4], in test [15], in test [5], in test [6] and in test [7] was inactive. The result in [8], in test [18] and in test [9] was inactive. In addition, the Potency result in [17] was “inactive”.
